D1 potentiator: human D1 dopamine receptor positive modulation. HEK293 TREx D1 cells, calcium flux, dopamine EC20 potentiation. potentiation, % at 10 µM. 360,000 compounds, 0.036% hits. AID 504651; in the data active = potentiation above about 30%; also: 0% is about no effect
USP2a inh: inhibitors of human ubiquitin-specific protease USP2a. Potency, µM (highest dose often 38.3 µM), for inactives: top-dose activity change, negative = inhibition, hits mostly inhibitors. 330,000 compounds, 0.01% hits. USP2 core, Ub-CHOP2 coupled fluorogenic reporter, 485/531. O75604;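 also: potency is read from the fitted curve at half-maximal effect; plate controls were DMSO wells for no effect and full inhibition by NEM control for full effect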
Target sequence (O75604 whole entry, looked up): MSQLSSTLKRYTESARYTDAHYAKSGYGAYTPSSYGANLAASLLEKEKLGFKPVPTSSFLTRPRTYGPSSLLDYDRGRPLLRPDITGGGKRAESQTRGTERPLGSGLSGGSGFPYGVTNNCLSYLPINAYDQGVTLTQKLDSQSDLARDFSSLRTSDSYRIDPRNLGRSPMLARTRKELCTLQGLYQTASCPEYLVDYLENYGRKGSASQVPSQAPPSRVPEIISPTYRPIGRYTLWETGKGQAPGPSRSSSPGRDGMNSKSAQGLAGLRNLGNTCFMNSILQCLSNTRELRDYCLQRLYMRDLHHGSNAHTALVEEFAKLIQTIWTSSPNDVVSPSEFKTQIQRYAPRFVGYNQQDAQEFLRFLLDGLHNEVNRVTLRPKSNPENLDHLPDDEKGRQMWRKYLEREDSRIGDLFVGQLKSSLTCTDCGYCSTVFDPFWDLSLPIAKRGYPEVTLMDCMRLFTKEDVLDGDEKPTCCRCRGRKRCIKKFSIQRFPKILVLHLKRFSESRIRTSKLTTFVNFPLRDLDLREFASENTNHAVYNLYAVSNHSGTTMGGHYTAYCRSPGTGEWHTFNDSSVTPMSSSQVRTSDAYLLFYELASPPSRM
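Deubiquitinase activity read as fluorescence (485/531 nm) after Ub-CHOP2 cleavage activates the enterokinase reporter on its substrate; USP2 core 10nM, Ub-CHOP2 and substrate 25nM each, 30min compound preincubation then 60min RT; data normalized to NEM, curves fitted.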
D1 agonist: activates the human D1 dopamine receptor | activation, % at 2 µM | HEK293 T-REx D1 cells, calcium flux, agonist mode | 360,000 compounds, 1% hits; in the data active = activation above about 30%; also: 0% is about no effect
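Inducible HEK293 T-REx D1 cells, force-coupled to calcium signalling, were plated at 4000 cells/well with tetracycline and held overnight at 30 C. After no-wash calcium dye loading, compound-evoked calcium rise over 180 s flagged agonists.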
D1 antagonist: antagonists of human D1 dopamine receptor | activity change, negative = inhibition, % at 10 µM | 360,000 compounds, 3.2% hits | HEK293 TREx D1 cells, calcium flux, dopamine EC80; active compounds read low | P21728; in the data active = activity change below about -30%; also: % is scaled to controls: 0 for no effect and ±100 for the full control effect
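Antagonism measured as reduced calcium response to an EC80 dopamine addition following 180 s compound pre-read; cells were inducible HEK293 Trex D1 plated overnight at 30 C, read kinetically at 1 cycle/sec.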
Eya2 inh: inhibitors of human Eya2 phosphatase activity | O00167 | recombinant Eya2, OMFP fluorescence dephosphorylation (OMFP is methylfluorescein phosphate) | Potency, µM (top dose mostly 76.9 µM), for the others: at the top dose activity, negative = inhibition, hits mostly inhibitors | 330,000 compounds, 0.006% hits | AID 488837; also: potency is read from the fitted curve at half-maximal effect; % is scaled to controls: 0 for no effect and ±100 for the full control effect
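Eya2 protein (added as 0.2 uM solution) was preincubated with compound for 10 min at ambient temperature in 50 mM HEPES pH 7.5, 50 mM NaCl, 5 uM MgCl2, 0.05% BSA, 1 mM DTT. OMFP (added at 50 uM) then reacted 10 min; fluorescence read at 485/525 nm.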
GALK inh: galactokinase (human) inhibition; P51570; Purified GALK, Kinase-Glo residual ATP luminescence; Potency, µM (doses to about 57.5 µM), for inactives: at the highest dose activity change, negative = inhibition, most hits filed as inhibitors; 270,000 compounds, 0.007% hits; AID 1868; also: potency is read from the fitted curve at half-maximal effect; % is scaled to controls: 0 for no effect and ±100 for the full control effect
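GALK at 5 nM final was combined with compound, 35 uM ATP and 100 uM galactose in HEPES pH8.0 with MgCl2 and DTT. The reaction ran one hour at room temperature before luminescent ATP detection.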
* marks the source's active call; other numbers are inactive results; u = inconclusive; x = no result shown; ! = not active in a repeat. The list is not random: actives were taken first. Their share in the collection is about 3.9%. Unless noted, calls follow the shape of the dose curve; as a rule, active = well fitted inhibition curve with a large enough effect; inconclusive = small, poorly fitted or top-dose-only effect, or effect the other way; inactive = flat fitted curve, though single readings scatter.

SMILES | D1 potentiator | USP2a inh | D1 agonist | D1 antagonist | Eya2 inh | GALK inh
COc1cccc(CNC(=O)CSC2=Nc3ccccc3C3=NC(C)C(=O)N23)c1OC (stereo not drawn) | 1 | x | 1 | 6 | x | x
COc1cccc(CNc2sc3c(c2C(=O)Nc2ccc(OC)cc2OC)CCC3)c1 | 3 | x | 1 | 4 | x | x
O=C1c2ccccc2S(=O)(=O)N1Cc1nnc(-c2ccccc2Br)o1 | -16 | 0% | 3 | -11 | -1% | -3%
O=c1n(Cc2ccc(Cl)cc2)nc2n1-c1ccccc1OC2 | -2 | x | 0 | 2 | x | x
O=C(O)c1ccc2c(c1)C(=O)N([C@@H](C(=O)O)C(c1ccccc1)c1ccccc1)C2=O | 1 | 3% | 3 | -8 | 5% | x
COc1ccc2c3n(nc2c1)CCN=C3c1cc(Cl)c(N)c(Cl)c1 | -8 | 1% | 2 | -36* | -4% | x
O=C(Nc1ccccc1OCc1cc(=O)n2ccccc2n1)c1cccc(Br)c1 | -4 | x | -1 | -10 | x | x
CCC(=O)N(CCCN(C)C)c1nc(-c2cc(OC)ccc2OC)cs1 | -1 | -1% | 8 | 8 | -5% | -1%
COCCn1c(N)c(C(=O)NS(=O)(=O)c2ccc(C)cc2)c(=O)[nH]c1=O | 1 | -2% | 7 | -32* | -1% | 0%
COc1ccc(C(=S)N2CCN(c3cccc(Cl)c3)CC2)cc1 | -2 | 3% | 2 | -33*! | -5% | 0%
Cc1ccccc1-c1noc(CSc2nc3ccccc3[nH]2)n1 | -2 | x | 3 | 5 | x | x
Cc1oc(-c2ccccc2)nc1CNS(=O)(=O)c1ccc(Cl)cc1 | 0 | x | -1 | -1 | x | x
O=C(CNc1ccc2ccccc2c1)N/N=C/c1ccc([N+](=O)[O-])o1 | -2 | -4% | 0 | -25 | -6% | 0%
COc1ccc(C2=Nn3c(nnc3-c3ccccc3OC)SC2)cc1 | 15 | x | 2 | -27 | x | x
S=c1nc(C2CCCCC2)[nH][nH]1 | 2 | 2% | 1 | -50* | 7% | -3%
O=C(Nc1ccc(F)c(Cl)c1)C1CCCN1S(=O)(=O)c1ccc(F)cc1 (stereo not drawn) | -2 | x | 2 | -6 | x | x
C/C(N)=C(/C#N)C(=O)CSc1nnc(-c2ccc3c(c2)OCO3)o1 | -9 | 1% | 2 | 0 | -12% | -3%
CCCCCCCCCCOC(=O)C[N+](C)(C)C/C=C(/C)Cl | -3 | -1% | 55* | -4 | -8% | 0%
COC(=O)[C@@H](N)Cc1ccc(O)c(O)c1 | -6 | 1% | -2 | -53* | -3% | x
CN(C)c1ccc(/C=C/c2nc(-c3ccccc3O)n(-c3ccccc3)n2)cc1 | -2 | x | 1 | -1 | x | x
Cc1nc2c(-c3ccccc3)c(C)[nH]n2c(=O)c1Cc1ccc(C(C)C)cc1 | -3 | x | 1 | 24 | x | x
Cc1cccc(NC(=S)NNC(=O)c2ccco2)c1 | 7 | 1% | 2 | -26 | -3% | 0%
COc1cccc(-c2c(C(=O)N/N=C/c3ccsc3)nnn2-c2nonc2N)c1 | 15 | -4% | 163* | 29 | 6% | 5%
O=C(COC(=O)/C=C/c1ccc(OC(F)F)cc1)NCc1cccs1 | -3 | 5% | 36* | 3 | 13% | 0%
CN1CCN(/C(=N\O)c2nonc2N)CC1 | -10 | 4% | 5 | -42* | 4% | 4%
SMILES | D1 potentiator | USP2a inh | D1 agonist | D1 antagonist | Eya2 inh | GALK inh
CC1=C(C(=O)Nc2ccccc2C)C(c2ccncc2)n2nc(SCc3ccccc3Cl)nc2N1 (stereo not drawn) | 0 | x | 1 | -2 | x | x
CCC(C)(C)NC(=O)C(OC(=O)c1ccco1)c1ccccc1F (stereo not drawn) | -4 | 1% | 1 | -27 | 4% | 6%
Cc1ccccc1CSCC(=O)NC1CCCC1 | -2 | 1% | -3 | -45* | -22% | 1%
COC(=O)c1cn(C(=O)c2cc(OC)c(OC)c(OC)c2)c2ccccc12 | 0 | -6% | 1 | 10 | -7% | 7%
CN1CCN(CC(O)(c2ccc(Cl)cc2)c2ccc(Cl)cc2)CC1 | -8 | 2% | 24 | -30* | -30% | -2%
O=C(O)c1cccc(OCCN2CCCC2=O)c1 | -3 | -2% | 6 | -32* | -9% | -3%
COc1cc(/C=C2\C(C)=C(C#N)c3nc(N)c(C#N)c(C)c32)ccc1OCC(=O)O | -4 | 8% | 4 | -57* | -1% | -7%
CCOC(=O)N1CCN(S(=O)(=O)c2ccc(C(=O)N(CCN(C)C)c3nc4ccc(Cl)cc4s3)cc2)CC1 | -11 | 4% | 7 | -33* | 5% | -7%
CCOc1ccc2nc(Cl)c(C3CC(c4ccccc4)=NN3C(=O)CCC(=O)O)cc2c1 (stereo not drawn) | 0 | x | 3 | 6 | x | x
COc1ccccc1C(=O)NC(=S)NNC(=O)c1sc2ccccc2c1Cl | 6 | -1% | 199* | 10 | 18% | 0%
Cc1ccccc1NC(=O)CCNC(=O)Cn1ccc2ccccc2c1=O | 1 | x | 3 | -35* | x | x
CCN(C(=O)COC(=O)c1c(C)nsc1NC)c1ccccc1 | x | 0% | 31* | -3 | -7% | x
N#Cc1ccccc1S(=O)(=O)N1CCCC(c2nc3c(nnn3Cc3cccc(Cl)c3)c(=O)[nH]2)C1 (stereo not drawn) | 3 | x | 0 | 0 | x | x
COc1ccc(C)cc1NC(=O)c1cc(S(=O)(=O)N2CCc3ccccc3C2)ccc1F | -1 | x | -3 | -18 | x | x
Clc1cccc(Cl)c1CSc1nnc(-c2ccncc2)s1 | 13 | 1% | 144* | -16 | 4% | -3%
Cc1c2cnn(CC(=O)Nc3cccc(C(F)(F)F)c3)c(=O)c2c(C)n1Cc1ccccc1Cl | 0 | x | 1 | 6 | x | x
O=C(NCc1ccc(Cl)cc1)c1cccc(NC(=O)c2ccccc2)c1 | -5 | -6% | 3 | -34* | -10% | 0%
O=C(Nc1cc(C(F)(F)F)ccc1Cl)C(O)Cc1ccccc1 (stereo not drawn) | -4 | x | 2 | 22 | x | x
Cc1ccc2onc(CC(=O)N(C)c3ccccc3)c2c1 | -1 | x | 2 | 1 | x | x
Cc1ccsc1C1Nc2ccc3ncccc3c2C2=C1C(=O)CC(C)(C)C2 (stereo not drawn) | 7 | -4% | 5 | -6 | 6% | 2%
COc1ccc(C2CC(c3cccs3)=NN2c2ccc(C=O)cc2)cc1 (stereo not drawn) | 17 | u | 244* | -62* | u | 2%
CCCCCCCCCCOC(=O)Cn1c(COc2cccc(C)c2)[n+](C)c2ccccc21 | 7 | u | 116* | -19 | -28% | -4%
Cc1nc(SCc2cccc(Cl)c2)nc2c1CCCC2 | -6 | x | 5 | -12 | x | x
CC(NC(=O)Cn1c(-c2cccs2)cc2cc(F)ccc21)c1ccccc1 (stereo not drawn) | -3 | x | 0 | -15 | x | x

Screening data (PubChem BioAssay)
